Measurements from PubChem BioAssay (NCI).
Compounds without any hit were thinned out: in the full panel of roughly 79,000, 15% have a hit. Unmarked numbers belong to inactive results. Calls of active or inactive are those of the source. No stated cut-off is given here; in the data, active means growth inhibition above about 70%; inactive means the rest.

What was measured:
[1] = NCI Yeast Anticancer Drug Screen. Data for the rad50 strain (AID 155);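 further: 0% = growth of vehicle-only cultures of the same strain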; conditions: S. cerevisiae rad50 strain growth inhibition, stronger effect = higher value
Summary of the method: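 Vehicle-treated cultures provide the reference for the growth inhibition reported for compound-exposed, repair-deficient yeast.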

[2] = NCI Yeast Anticancer Drug Screen. Data for the mec2-1 strain (AID 157); conditions: S. cerevisiae mec2-1 strain, stronger effect = higher value
Summary of the method: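 Cells of the genetically defined mec2-1 yeast strain are incubated with test compound. Inhibition of growth is calculated against vehicle-treated controls.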

[3] = NCI Yeast Anticancer Drug Screen. Data for the sgs1 mgt1 strain (AID 161);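 further: 0% = growth of cultures given vehicle only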; conditions: S. cerevisiae sgs1 mgt1 strain, stronger effect = higher value
Summary of the method: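 Inhibition of yeast growth, normalised to vehicle-treated controls, is reported for a strain bearing genetic alterations in DNA damage repair.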

[4] = NCI Yeast Anticancer Drug Screen. Data for the cln2 rad14 strain (AID 165);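 further: 0% = growth equal to vehicle treated cultures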; conditions: S. cerevisiae cln2 rad14 strain, stronger effect = higher value
Summary of the method: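 The screen exposed genetically defined yeast (cln2 rad14) to test compounds and scored growth inhibition relative to vehicle-treated controls.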

[5] = NCI Yeast Anticancer Drug Screen. Data for the bub3 strain (AID 167); conditions: S. cerevisiae bub3 mutant strain, stronger effect = higher value
Summary of the method: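 Mutant yeast screening strain plus compound; vehicle-treated cultures serve as the 0% inhibition reference.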

[6] = NCI Yeast Anticancer Drug Screen. Data for the mlh1 rad18 strain (AID 175); conditions: S. cerevisiae mlh1 rad18 strain growth inhibition, stronger effect = higher value
Summary of the method: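 Compound-treated yeast growth, normalised to vehicle controls. Strain bears defined DNA repair mutations.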

[7] = at 5.0 µM (retest, dose inferred, filed as 0.5)
[8] = at 50.0 µM (retest, dose inferred, filed as 5.0)

CC(=O)/C=C1\C(=O)Nc2ccccc21
growth inhibition [1, 7]: 20% | growth inhibition [1, 8]: 97% (active) | growth inhibition ([1]; at 50.0 µM): 85.1% (active) | growth inhibition [2, 7]: 10% | growth inhibition [2, 8]: 100% (active) | growth inhibition ([2]; at 50.0 µM): 91.6% (active) | growth inhibition [3, 7]: 16% | growth inhibition [3, 8]: 92% (active) | growth inhibition ([3]; at 50.0 µM): 91.7% (active) | growth inhibition [4, 7]: 26% | growth inhibition [4, 8]: 95% (active) | growth inhibition ([4]; at 50.0 µM): 32.9% | growth inhibition [5, 7]: 12% | growth inhibition [5, 8]: 99% (active) | growth inhibition ([5]; at 50.0 µM): 87.7% (active) | growth inhibition [6, 7]: 14% | growth inhibition [6, 8]: 99% (active) | growth inhibition ([6]; at 50.0 µM): 78.7% (active)

Nc1cc2c(c[n+](CCCCCCCCCC[n+]3cc4c5ccccc5c(N)cc4c4ccccc43)c3ccccc23)c2ccccc12
growth inhibition [1, 7]: 20% | growth inhibition [1, 8]: 94% (active) | growth inhibition ([1]; at 50.0 µM): 88% (active) | growth inhibition [2, 7]: 36% | growth inhibition [2, 8]: 96% (active) | growth inhibition ([2]; at 50.0 µM): 91.8% (active) | growth inhibition [3, 7]: 56% | growth inhibition [3, 8]: 95% (active) | growth inhibition ([3]; at 50.0 µM): 85% (active) | growth inhibition [4, 7]: 16% | growth inhibition [4, 8]: 92% (active) | growth inhibition ([4]; at 50.0 µM): 87.8% (active) | growth inhibition [5, 7]: 58% | growth inhibition [5, 8]: 95% (active) | growth inhibition ([5]; at 50.0 µM): 81% (active) | growth inhibition [6, 7]: 63% | growth inhibition [6, 8]: 95% (active) | growth inhibition ([6]; at 50.0 µM): 83.6% (active)

Cc1ccc2c(ccc(CC(=S)[S-])[n+]2C)c1
growth inhibition [1, 7]: 10% | growth inhibition [1, 8]: 41% | growth inhibition ([1]; at 50.0 µM): 58.2% | growth inhibition [2, 7]: 11% | growth inhibition [2, 8]: 21% | growth inhibition ([2]; at 50.0 µM): 51.6% | growth inhibition [3, 7]: 11% | growth inhibition [3, 8]: 46% | growth inhibition ([3]; at 50.0 µM): 66.3% | growth inhibition [4, 7]: 10% | growth inhibition [4, 8]: 37% | growth inhibition ([4]; at 50.0 µM): 47.3% | growth inhibition [5, 7]: 3% | growth inhibition [5, 8]: 38% | growth inhibition ([5]; at 50.0 µM): 61.5% | growth inhibition [6, 7]: 4% | growth inhibition [6, 8]: 41% | growth inhibition ([6]; at 50.0 µM): 90.2% (active)

Cc1ccc(C)c(NC(=O)CC2SC(=Nc3ccccc3Cl)NC2=O)c1 (configuration not stated)
growth inhibition [1, 7]: 23% | growth inhibition [1, 8]: 65% | growth inhibition ([1]; at 50.0 µM): 79% (active) | growth inhibition [2, 7]: 24% | growth inhibition [2, 8]: 60% | growth inhibition ([2]; at 50.0 µM): 58.9% | growth inhibition [3, 7]: 25% | growth inhibition [3, 8]: 91% (active) | growth inhibition ([3]; at 50.0 µM): 65.3% | growth inhibition [4, 7]: 23% | growth inhibition [4, 8]: 55% | growth inhibition ([4]; at 50.0 µM): 78% (active) | growth inhibition [5, 7]: 33% | growth inhibition [5, 8]: 85% (active) | growth inhibition ([5]; at 50.0 µM): 75.9% (active) | growth inhibition [6, 7]: 31% | growth inhibition [6, 8]: 82% (active) | growth inhibition ([6]; at 50.0 µM): 64.5%

COc1ccccc1C1SC(c2ccccc2)(c2ccccc2)OC1=O (configuration not stated)
growth inhibition [1, 7]: -2% | growth inhibition [1, 8]: -9% | growth inhibition ([1]; at 50.0 µM): 84.6% (active) | growth inhibition [2, 7]: -2% | growth inhibition [2, 8]: -4% | growth inhibition ([2]; at 50.0 µM): 50.1% | growth inhibition [3, 7]: 12% | growth inhibition [3, 8]: -2% | growth inhibition ([3]; at 50.0 µM): 80.2% (active) | growth inhibition [4, 7]: -2% | growth inhibition [4, 8]: -7% | growth inhibition ([4]; at 50.0 µM): 84.8% (active) | growth inhibition [5, 7]: -1% | growth inhibition [5, 8]: 16% | growth inhibition ([5]; at 50.0 µM): 85.9% (active) | growth inhibition [6, 7]: 0% | growth inhibition [6, 8]: -6% | growth inhibition ([6]; at 50.0 µM): 80.9% (active)

CC(C(O)c1ccccc1)C(O)(C(F)(F)F)C(F)(F)F (configuration not stated)
growth inhibition [1, 7]: 8% | growth inhibition [1, 8]: 13% | growth inhibition ([1]; at 50.0 µM): 8.95% | growth inhibition [2, 7]: 6% | growth inhibition [2, 8]: -3% | growth inhibition ([2]; at 50.0 µM): -7.6% | growth inhibition [3, 7]: 3% | growth inhibition [3, 8]: 10% | growth inhibition ([3]; at 50.0 µM): -15.9% | growth inhibition [4, 7]: 1% | growth inhibition [4, 8]: -4% | growth inhibition ([4]; at 50.0 µM): 15.5% | growth inhibition [5, 7]: -2% | growth inhibition [5, 8]: -7% | growth inhibition ([5]; at 50.0 µM): -19.6% | growth inhibition [6, 7]: 18% | growth inhibition [6, 8]: 6% | growth inhibition ([6]; at 50.0 µM): 17.4%

O=C1/C(=C/c2ccccc2)CCCc2ccccc21
growth inhibition [1, 7]: -2% | growth inhibition [1, 8]: 28% | growth inhibition ([1]; at 50.0 µM): 59.8% | growth inhibition [2, 7]: 7% | growth inhibition [2, 8]: 62% | growth inhibition ([2]; at 50.0 µM): 49.5% | growth inhibition [3, 7]: 14% | growth inhibition [3, 8]: 79% (active) | growth inhibition ([3]; at 50.0 µM): 86% (active) | growth inhibition [4, 7]: -10% | growth inhibition [4, 8]: 14% | growth inhibition ([4]; at 50.0 µM): 19.7% | growth inhibition [5, 7]: 10% | growth inhibition [5, 8]: 75% (active) | growth inhibition ([5]; at 50.0 µM): 74.8% (active) | growth inhibition [6, 7]: 10% | growth inhibition [6, 8]: 73% (active) | growth inhibition ([6]; at 50.0 µM): 75% (active)

S=C(N/N=C/c1ccccn1)N1CCCCCC1
growth inhibition [1, 7]: 99% (active) | growth inhibition [1, 8]: 100% (active) | growth inhibition ([1]; at 50.0 µM): 88.8% (active) | growth inhibition [2, 7]: 98% (active) | growth inhibition [2, 8]: 100% (active) | growth inhibition ([2]; at 50.0 µM): 92.8% (active) | growth inhibition [3, 7]: 98% (active) | growth inhibition [3, 8]: 99% (active) | growth inhibition ([3]; at 50.0 µM): 91.6% (active) | growth inhibition [4, 7]: 97% (active) | growth inhibition [4, 8]: 100% (active) | growth inhibition ([4]; at 50.0 µM): 92.8% (active) | growth inhibition [5, 7]: 99% (active) | growth inhibition [5, 8]: 100% (active) | growth inhibition ([5]; at 50.0 µM): 92.2% (active) | growth inhibition [6, 7]: 99% (active) | growth inhibition [6, 8]: 99% (active) | growth inhibition ([6]; at 50.0 µM): 88.8% (active)

COc1cc(C(c2cc3c(cc2O)OCO3)N2CCOCC2)cc(OC)c1OC (configuration not stated)
growth inhibition [1, 7]: 0% | growth inhibition [1, 8]: 23% | growth inhibition ([1]; at 50.0 µM): 35.5% | growth inhibition [2, 7]: -23% | growth inhibition [2, 8]: 13% | growth inhibition ([2]; at 50.0 µM): 67.7% | growth inhibition [3, 7]: -3% | growth inhibition [3, 8]: 28% | growth inhibition ([3]; at 50.0 µM): 17% | growth inhibition [4, 7]: 4% | growth inhibition [4, 8]: 8% | growth inhibition ([4]; at 50.0 µM): 20.6% | growth inhibition [5, 7]: 2% | growth inhibition [5, 8]: 11% | growth inhibition ([5]; at 50.0 µM): 7.1% | growth inhibition [6, 7]: -4% | growth inhibition [6, 8]: 21% | growth inhibition ([6]; at 50.0 µM): 19%
